TDP-43 tox inh: TDP-43 toxicity inhibition in yeast | Potency, µM (doses to about 46.1 µM), actives largely listed as activators | 45,000 tested, 0.45% active | yeast TDP-43 toxicity rescue, BacTiter-Glo growth, 24 h; active = well fitted activation curve with a large enough effect; note: 0% is about no effect; nearly all actives have a fitted effect of over 55% in size
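TDP-43-expressing yeast, pregrown in raffinose, seeded at OD600 0.02 in galactose medium with compound for 24 hr at 30 deg C. Growth read by BacTiter-Glo luminescence, so rescue of toxicity appears as activation.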
Active calls of the source: *. This excerpt belongs to a sample that is enriched for hits. Potency is the fitted concentration of half-maximal effect.

Screening COCCC(=O)N1CCC(Oc2ccc(C(=O)NC(C)CCn3cccn3)cc2)CC1 (configuration not stated) returned TDP-43 tox inh inactive.
Screening O=C(NCC1CCN(C(=O)c2c(F)c(F)c(F)c(F)c2F)CC1)c1c(F)c(F)c(F)c(F)c1F returned TDP-43 tox inh 18µM*.
For CC(=O)Nc1ccc(NC(=O)COC(=O)c2ccc([N+](=O)[O-])o2)cc1 the results were TDP-43 tox inh inactive.
Screening CC1CCCCC1NC(=S)NC(=O)c1ccccc1Br (configuration not stated) returned TDP-43 tox inh inactive.
For COC(=O)C(Cc1ccccc1)NC(=O)CCNC(=O)c1ccc(Br)cc1 (configuration not stated) the results were TDP-43 tox inh inactive.
Cc1nn(-c2ccccc2)c(N)c1Sc1ccc([N+](=O)[O-])cc1 was read as TDP-43 tox inh 14µM*.
`CCS(=O)(=O)c1oc(-c2ccc(F)cc2)nc1S(=O)(=O)c1ccccc1` gave TDP-43 tox inh inactive.
S=C(NCc1ccc(Cl)cc1)Nc1ccccc1 was read as TDP-43 tox inh 13µM*.
For COc1ccc(Br)cc1C(=O)Nc1ccc(C(=O)O)cc1 the results were TDP-43 tox inh 4.5µM*.
`CSc1nc(C)cc(Oc2ccccc2)n1` gave TDP-43 tox inh inactive.
`COc1ccc(N2CCOCC2)c(NC(=O)c2ccc3c(c2)OCO3)c1` gave TDP-43 tox inh inactive.
`COc1ccc(-c2nc(CNS(=O)(=O)c3cccc(F)c3)cs2)cc1` gave TDP-43 tox inh 16µM*.
Screening c1ccc(-c2cc3nc(NCc4cccs4)ccn3n2)cc1 returned TDP-43 tox inh inactive.
COc1ccc(NS(=O)(=O)c2cc(NC(=O)COc3ccccc3)ccc2N2CCOCC2)cc1 was read as TDP-43 tox inh inactive.
`COc1cccc(CC(=O)N2CCN(c3ccccc3[N+](=O)[O-])CC2)c1` gave TDP-43 tox inh inactive.
For O=C(CSc1nnc(C2CC2)n1Cc1ccccc1)N1CCNC1=O the results were TDP-43 tox inh inactive.
Cc1nc2ccc(NC(=O)c3ccc(=O)[nH]c3)cc2s1 was read as TDP-43 tox inh inactive.
For Cc1cc(/C=N/NC(N)=S)c(O)c(/C=N/NC(N)=S)c1 the results were TDP-43 tox inh inactive.
For Cc1cc(S(=O)(=O)N2CCOCC2)ccc1OCC(=O)Nc1ccc(Br)cc1F the results were TDP-43 tox inh inactive.
CCCCSc1nc(C)c(C(C)=O)cc1C#N was read as TDP-43 tox inh 6.3µM*.
For COc1ccc(Nc2nc3cc(-c4ccccc4C)sc3c(=O)n2C)cc1OC the results were TDP-43 tox inh 20µM*.
COCCNC(=S)N/N=C(\C)c1cccc(C(F)(F)F)c1 was read as TDP-43 tox inh inactive.
CC(C)c1ccccc1NS(=O)(=O)c1cccs1 was read as TDP-43 tox inh inactive.
For CCN1CCN(C(=O)c2ccc3c(c2)N(Cc2ccc(F)cc2)C(=O)c2ccccc2S3(=O)=O)CC1 the results were TDP-43 tox inh inactive.
Cc1ccc2ccccc2c1C(O)c1ncc(-c2ccc(C(F)(F)F)cc2)[nH]1 (configuration not stated) was read as TDP-43 tox inh inactive.
Screening CC1CC(OC(=O)c2ccccc2C(=O)c2ccc(Cl)cc2)C(=O)O1 (configuration not stated) returned TDP-43 tox inh inactive.
Screening COc1ccc(C)cc1NC(=O)c1sc2nc(C)nc(N3CCOCC3)c2c1C returned TDP-43 tox inh inactive.
CN1CCN(c2ncnc3c2ncn3[C@H]2CN(Cc3ccco3)C[C@@H](CO)O2)CC1 was read as TDP-43 tox inh inactive.
For COc1ccc(Br)cc1C(=O)Nc1ccc(N2CCCC2)cc1 the results were TDP-43 tox inh inactive.
O=C(O)CCC(=O)N1CN2CN(C(=O)CCC(=O)O)CC([N+](=O)[O-])(C2)C1 was read as TDP-43 tox inh inactive.
CCOC(=O)C1(C)CCCN(C(=O)C(c2ccccc2)c2ccccc2)C1 (configuration not stated) was read as TDP-43 tox inh inactive.
For COc1cc(C(=O)Nc2sc3c(c2C#N)CCCC3)c(Br)c(OC)c1OC the results were TDP-43 tox inh inactive.
CC(=O)Nc1nnc(CSCc2ccccc2F)s1 was read as TDP-43 tox inh inactive.
`CCn1nc(C(=O)NNS(=O)(=O)c2ccc(C)cc2)c2ccccc2c1=O` gave TDP-43 tox inh inactive.
Cc1cc(C)cc(C(=O)Nc2nc3ccccc3[nH]2)c1 was read as TDP-43 tox inh inactive.
Screening Brc1ccc(CSc2nnc(-c3cccnc3)o2)cc1 returned TDP-43 tox inh 13µM*.
COc1cccc(/C=N/NC(=O)N/N=C/c2cccc(OC)c2O)c1O was read as TDP-43 tox inh inactive.
Screening Cc1ccc(S(=O)(=O)CC(=O)c2cc(C)c(O)c(C)c2)cc1 returned TDP-43 tox inh inactive.
For Cc1cc(S(=O)(=O)NCC(C)C)ccc1OCC(=O)NCc1ccco1 the results were TDP-43 tox inh inactive.
For Cc1ccc(Cl)cc1NC(=O)N1CCC2(CC1)Oc1ccccc1C(=O)N2Cc1ccccc1F the results were TDP-43 tox inh inactive.
`Cc1ccccc1-c1cc2nc(NCCOc3ccccc3)n(C)c(=O)c2s1` gave TDP-43 tox inh inactive.
Screening Cc1ccc(/C=C/C(=O)c2ccc(O)cc2)cc1 returned TDP-43 tox inh 16µM*.
Screening CN=c1scc(-c2ccccc2F)n1/N=C/c1ccc[nH]1 returned TDP-43 tox inh inactive.
`Nn1c(SCc2cccc(Oc3ccccc3)c2)nnc1C(F)(F)F` gave TDP-43 tox inh 13µM*.
Screening CNc1cncc(-c2ccccc2CO)n1 returned TDP-43 tox inh inactive.
`Cc1cc(C)c(NC(=O)Cn2c(=O)oc3cc(S(=O)(=O)N4CCCCCC4)ccc32)c(C)c1` gave TDP-43 tox inh inactive.
`CC(C)C(NC(=O)c1ccc(Cl)cc1)C(=O)NCC1CCCO1` (configuration not stated) gave TDP-43 tox inh inactive.
`Cn1cc(-c2ccc(C(=O)NCc3cccc(Cl)c3)c3occc23)cn1` gave TDP-43 tox inh inactive.
Screening Brc1ccc(CNCCCSc2nnnn2-c2ccccc2)cc1 returned TDP-43 tox inh inactive.
For CCCCc1nnc2c(N(C)S(=O)(=O)c3ccccc3)nc3ccccc3n12 the results were TDP-43 tox inh inactive.
For CCCc1cc(NCc2ccccn2)n2nc(C)c(-c3ccccc3)c2n1 the results were TDP-43 tox inh inactive.
COc1ccc(NC(=O)CC23CC4CC(CC(Br)(C4)C2)C3)c(OC)c1 was read as TDP-43 tox inh inactive.
Screening COc1cc(-c2cc3nc(NCc4cccc(Cl)c4)ccn3n2)cc(OC)c1OC returned TDP-43 tox inh 14µM*.
Screening C=CCn1c(-c2cc(-c3ccc(C)cc3)nc3ccccc23)n[nH]c1=S returned TDP-43 tox inh 14µM*.
For O=C(CSc1nnc(-c2ccccc2)c(-c2ccccc2)n1)Nc1ccc(Br)cn1 the results were TDP-43 tox inh inactive.
COc1ccc(C(=O)N2c3ccc(C)cc3C(C)(c3ccccc3)CC2(C)C)cc1 (configuration not stated) was read as TDP-43 tox inh inactive.
Screening COCCNC(=S)N/N=C(\C)c1ccc(OC)cc1 returned TDP-43 tox inh inactive.
CCOC(=O)C1(CCCc2ccccc2)CCN(C(=O)C(C)n2cncn2)CC1 (configuration not stated) was read as TDP-43 tox inh inactive.
`Cc1cc(C)n(CC(=O)c2cccc([N+](=O)[O-])c2)n1` gave TDP-43 tox inh inactive.
For COc1cc(-c2cc(NC(C)=O)c3ncc(-c4cc(OC)c(OC)c(OC)c4)n3c2)cc(OC)c1OC the results were TDP-43 tox inh inactive.

Screening data deposited in PubChem by National Center for Advancing Translational Sciences (NCATS).
